Among the data in PubChem BioAssay (NCI) are growth values, retold here.

Structures are written as SMILES. About 83,000 compounds went through this panel and 20% of them were active in at least one assay; those are over-represented in the sample as a whole.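 Plates (96-well) were seeded with cells, treated with compound at one concentration, and incubated for 48 hours before percent growth was determined.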 A number with no mark means an inactive call. Calls of active or inactive are those of the source. How the source made its calls: active means growth percent below 10; inactive means the rest.

What all share (assay): NCI-60 one-dose screen, 48 h (100 = growth as untreated, 0 = no growth, -100 = all killed)
What all share (details): 10 µM unless noted

In experiment [1] the test system is NCI-H23 lung.
Experiment [2] deals with NCI-H226 lung.
In experiment [3] the test system is NCI-H322M lung.
In experiment [4] the test system is HOP-62 NSCLC.
The test system of experiment [5] is NCI-H460 lung.
Experiment [6] has as its system HOP-92 NSCLC.
Experiment [7] deals with NCI-H522 lung.
In experiment [8] the test system is A549/ATCC NSCLC.
The test system of experiment [9] is 786-0 renal.
For experiment [10], the system named is COLO 205 colon.

Regarding `COc1ccc(C2=CC(c3ccc(OC)cc3Br)N3C=CSC3=N2)cc1` (stereo not given), the growth in experiment [1] is 96.9%; in experiment [2], 66.6%; in [3], 72.8%; in experiment [4], 75.6%; in experiment [5] it was 90.6%; in experiment [6], 77.4%. For the same molecule, the growth is 67.9% in experiment [7], 41.8% in experiment [8], 83.7% in experiment [9] and 80.3% in experiment [10].

Take `Oc1c(C(c2ccc(F)cc2)N2CCCCC2)ccc2cncnc12` (stereo not given): the growth in experiment [1] is 16.1%; in [2], -0.0481% (active); in experiment [3], 19.4%; in experiment [4], 11.6%; in experiment [5], 4.38% (active); in [6] it was -14.4% (active). The growth was 4.34% (active) in [7], 5.08% (active) in experiment [8], 23.1% in [9] and -30.1% (active) in experiment [10].

With `O=c1c2sc3ncc(Cl)cc3c2nnn1-c1cccc(Cl)c1`, the growth was 83.8% in [1]; 33.4% in [2]; 56.8% in [3]; 47.7% in experiment [4]; 22% in [5]; 63.8% in [6]. In addition, the growth was 82% in [7], 42.5% in [8], 72.5% in experiment [9] and 89.4% in experiment [10].

As to `COc1cc(C2CC(c3cccc(Nc4ccnc5cc(Cl)ccc45)c3)=NN2c2ccccc2)cc(OC)c1OC` (stereo not given), the growth in [1] was 79.5%; in [2], 82.1%; in experiment [3], 87%; in experiment [4], 82.3%; in experiment [5], 71.1%; in experiment [6] it was 33.3%. The growth in [7] is 53.8%; in experiment [8], 76.2%; in experiment [9], 88%; in experiment [10], 92.2%.

`CC(C)NCCCCCNc1cc(O)cc2cccnc12`: the growth is 45.7% in experiment [1]; 92.1% in experiment [2]; 56.9% in experiment [3]; 71.5% in experiment [4]; 105% in [5]; -8.76% (active) in experiment [6]. The growth in experiment [7] is 86.5%; in experiment [8], 123%; in experiment [9], 70.1%; in [10], -36.3% (active).

For the molecule `N#Cc1c(N)c(C(=O)c2ccc3c(c2)OCCO3)n2c1CCCC2`, the growth in [1] was 42.7%; in experiment [2], 81.7%; in experiment [3], 25.3%; in [4], 35.4%; in experiment [5], 15.9%; in experiment [6] it was 64.4%. For the same molecule, the growth was -33.3% (active) in experiment [7], 34.5% in experiment [8], 53% in experiment [9] and 14.9% in [10].

Consider `NC(=Nc1ccccc1)SCCCSC(N)=Nc1ccccc1`, for which the growth in experiment [1] is 92.6%; in experiment [2], 93.6%; in [3], 81.8%; in experiment [4], 96.5%; in [5] it was 100%; in [6] it was 41.6%. The growth in [7] was 69.2%; in [8], 89.5%; in experiment [9], 102%; in [10] it was 78.7%.

`OC(c1cc2cc(Cl)ccc2c2cc(C(F)(F)F)ccc12)C1CCCCN1` (stereo not given): the growth in experiment [1] is -78.8% (active); in [2], -73% (active); in experiment [3], -42.7% (active); in experiment [4], -92.3% (active); in experiment [5] it was -67.8% (active); in experiment [6], -76.1% (active). The growth in experiment [7] was -89.6% (active); in experiment [8], -85.9% (active); in experiment [9], -67.5% (active); in experiment [10], -87.2% (active).

Regarding `CCN(CC)CCCC(C)Nc1cnc(C(=O)Nc2cccc3ccc(OC)nc23)cn1` (stereo not given), the growth in experiment [1] is 96.1%; in [2], 61.4%; in experiment [3] it was 75.5%; in [4], 94.2%; in experiment [5], 1.05% (active); in experiment [6], 49.5%. Besides, the growth was 5.07% (active) in experiment [7], 81.2% in [8], 73.4% in experiment [9] and 71.4% in experiment [10].

`COc1ccc(Nc2ncccc2C(=O)NCc2cn(Cc3cc(OC)cc(OC)c3)nn2)cc1`: the growth in experiment [1] was 103%; in experiment [2], 98.3%; in [3], 105%; in experiment [4], 81.9%; in [5] it was 98.3%; in [6] it was 93.2%. The growth was 79.4% in [7], 89.5% in experiment [8], 95.3% in experiment [9] and 114% in experiment [10].

`Nc1c(C(=O)c2ccc(Br)cc2)sc2nc3c(cc12)CCCC3`: the growth was 97.4% in experiment [1]; 92.2% in [2]; 101% in [3]; 98.6% in [4]; 103% in experiment [5]; 89.2% in experiment [6]. Also, the growth was 43.1% in experiment [7], 96.8% in [8], 98.2% in [9] and 104% in [10].

With `Cc1cc(O)ccc1C1=NN(c2ccc(S(N)(=O)=O)cc2)C(=O)CC1`, the growth is 64.3% in experiment [1]; 94.6% in experiment [2]; 121% in experiment [3]; 80.2% in experiment [4]; 12.1% in experiment [5]; 89.7% in experiment [6]. The growth in experiment [7] was -36.6% (active); in [8], 43.9%; in experiment [9], 60.4%; in experiment [10], 55.6%.

Turning to `CC(C)(C)c1ccc(Cn2c(-c3nonc3N)nc3ccccc32)cc1`, the growth in [1] is 70.7%; in experiment [2], 83.4%; in [3], 83%; in experiment [4], 82.1%; in experiment [5], 86%; in experiment [6], 64.3%. For the same molecule, the growth in experiment [7] is 49.3%; in experiment [8] it was 68.4%; in experiment [9] it was 80.4%; in [10] it was 67.2%.

Consider `O=C(O)C1[S][Sb]([CH](C(=O)O)[CH](C(=O)O)[Sb]2[S]C(C(=O)O)C(C(=O)O)[S]2)[S]C1C(=O)O` (stereo not given), for which the growth was 104% in experiment [1]; 105% in [2]; 95.8% in [3]; 123% in experiment [4]; 84.6% in experiment [5]; 91.6% in [6]. Moreover, the growth in [7] is 42.4%; in experiment [8] it was 89.2%; in experiment [9] it was 93.7%; in experiment [10], 114%.

Consider `CN=C1C=C/C(=N/N=c2/ccn(O)cc2C)C=C1C`, for which the growth in [1] was 90%; in experiment [2] it was 103%; in experiment [3], 113%; in [4], 97.2%; in experiment [5], 111%; in [6], 85.7%. Further, the growth is 77.9% in [7], 88.8% in experiment [8], 89.3% in experiment [9] and 138% in [10].

Regarding `COc1ccc(NC(=O)/C=C/c2ccc(Cl)c(Cl)c2)cn1`, the growth in experiment [1] is 84.7%; in experiment [2], 68.3%; in experiment [3] it was 91.6%; in experiment [4], 90.1%; in [5] it was 99%; in experiment [6], 87.1%. Further, the growth in [7] was 79.9%; in experiment [8], 79.1%; in experiment [9], 85.6%; in [10] it was 101%.

`CCN(C)CCCOc1ccc(/C(=C(\C)Cc2cccc(OC)c2)c2ccc(OC(C)=O)cc2)cc1`: the growth in experiment [1] was 93.9%; in [2] it was 86.2%; in [3], 98.5%; in experiment [4] it was 97%; in experiment [5] it was 105%; in experiment [6], 99.2%. Moreover, the growth is 94.3% in experiment [7], 104% in experiment [8], 101% in experiment [9] and 107% in experiment [10].

Consider `Cc1nc2c(-c3cnc(N)nc3)nc(N3CCOCC3)nc2n1C(C)C`, for which the growth in experiment [1] was 16.5%; in [2] it was -1.05% (active); in experiment [3] it was -5.38% (active); in experiment [4] it was -12.7% (active); in [5] it was 12.2%; in [6] it was -17.2% (active). In addition, the growth in experiment [7] was 4.22% (active); in experiment [8], -1.09% (active); in experiment [9], -8.16% (active); in experiment [10] it was -2.93% (active).

With `Oc1[nH]c2ccccc2c1/C=c1/ccc2c(c1)N=C(c1ccc(C(F)(F)F)cc1)N=2`, the growth in experiment [1] was 67%; in experiment [2] it was 89.6%; in [3], 76.8%; in [4], 71.6%; in experiment [5] it was 41.1%; in experiment [6], 57.4%. The growth is 40.7% in [7], 50% in [8], 6.1% (active) in experiment [9] and 78.8% in experiment [10].

With `COc1ccc(NC(=O)C2c3ccccc3C(=O)N(CC(C)C)C2c2cccs2)cc1` (stereo not given), the growth was 95.2% in experiment [1]; 92.7% in experiment [2]; 110% in [3]; 90.1% in experiment [4]; 94.3% in [5]; 94.1% in experiment [6]. For the same molecule, the growth in [7] is 92.3%; in experiment [8] it was 89.5%; in experiment [9] it was 98.8%; in experiment [10], 105%.

For `OC(c1cc(-c2ccc(C(F)(F)F)cc2)nc(-c2ccc(C(F)(F)F)cc2)c1)C1CCCCN1` (stereo not given), the growth was -60.2% (active) in experiment [1]; -71.2% (active) in experiment [2]; -79.5% (active) in experiment [3]; -86.9% (active) in experiment [4]; -67.7% (active) in experiment [5]; -81.9% (active) in [6]. Besides, the growth is -78.7% (active) in [7], -84.4% (active) in experiment [8], -75.4% (active) in experiment [9] and -79.6% (active) in experiment [10].

As for `O=C(/C=C/c1cc([N+](=O)[O-])ccc1Cl)c1ccccc1`, the growth was 87.6% in [1]; 86.5% in experiment [2]; 88.1% in experiment [3]; 103% in [4]; 97.6% in experiment [5]; 73.7% in experiment [6]. Further, the growth in [7] was 82.9%; in [8], 91.5%; in [9] it was 78.4%; in experiment [10], 109%.

For the molecule `COc1ccc(NC(=O)c2ccc(C(F)(F)F)nc2Nc2ccc(Cl)cc2C)cc1Cl`, the growth was 3.83% (active) in [1]; 26.7% in [2]; 45.8% in experiment [3]; 32.4% in [4]; 7.62% (active) in [5]; -8.93% (active) in [6]. In addition, the growth in experiment [7] is 18.9%; in experiment [8], 14.2%; in experiment [9] it was 17%; in experiment [10], -14.5% (active).

Turning to `Cc1cc(-c2nnc(/C=C/c3ccc4c(c3)OCO4)o2)n[nH]1`, the growth is 77.7% in [1]; 95.2% in experiment [2]; 66.5% in experiment [3]; 78.5% in experiment [4]; 84.3% in experiment [5]; 80.7% in experiment [6]. Moreover, the growth in experiment [7] was 15.2%; in experiment [8], 58.7%; in experiment [9] it was 97.2%; in experiment [10] it was 61.6%.

As for `Nc1nonc1-c1nc2ccccc2n1Cc1ccc(F)cc1`, the growth is 70.6% in [1]; 69.3% in experiment [2]; 69.8% in [3]; 56.7% in experiment [4]; 49.3% in experiment [5]; 65% in [6]. Also, the growth in experiment [7] was 4.81% (active); in experiment [8], 39.1%; in experiment [9], 76.4%; in [10], 42.8%.
